From PubChem
Methyltransferases: Primary Screen for Target Class Profiling of Small Molecule Inhibitors of Methyltransferases; purified enzyme, MTase-Glo SAH luminescence; active compounds read low; calls only at 40 µM; actives 3.9% (n = 25,000); call rule not given here
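Each enzyme was assayed with SAM and its substrate. SAH formation detected by MTase-Glo luminescence; single-point 40 uM screen[…].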
Each line names hits and unclear results; the compound was inactive in the other large screens; ! = not active in a repeat. Many of the other results were omitted from the sample, so hits are more common in it than they were.

Cc1ccc(C(=O)O)c2c1N[C@H](c1cccc(Cl)c1)C1CC=CC21 (stereo partly drawn)	Methyltransferases active
O=C(c1ccccc1)N1CCCC2(CC(c3ccccc3)=NO2)C1 (stereo not drawn)	none
CCCn1c(=O)c2ccc(C(=O)NC(C)C)cc2n2c(=O)n(CC(=O)c3cccc(Cl)c3)nc12	none
CC1CCC(NS(=O)(=O)c2ccc3c(c2)n(C)c(=O)n3C)CC1 (stereo not drawn)	none
COc1cc2c(cc1-c1c(C)noc1C)ncc1[nH]c(=O)n([C@H](C)c3ccccn3)c12	Methyltransferases active!
COc1ccc2c(Oc3ccc(NC(=O)c4c(C)n(CC(C)(C)O)n(-c5ccccc5)c4=O)cc3F)ccnc2c1	Methyltransferases active
COC(=O)c1ccc(O[C@@H]2O[C@H](CO)[C@@H](O)[C@H](O)[C@H]2O)c(OC)c1	none
COc1c(-c2ccc(O)cc2)cc(OC)c2c1oc1cc(O)c(OC3OC(CO)C(O)C3O)cc12 (stereo not drawn)	none
CC12CCC3c4ccc(O)cc4CCC3C1CCC2OC1OC(C(=O)O)C(O)C(O)C1O (stereo not drawn)	none
COc1ccc(-c2oc3ccc(C)cc3c(=O)c2O)cc1OC	Methyltransferases active
C=C(C(=O)O)C1CC(OC(=O)CC(C)CC)C2(C)CCCC(=C)C2C1 (stereo not drawn)	none
CCN1CCN(Cc2ccc(Nc3ncc(F)c(-c4cc(F)c5nc(C)n(C(C)C)c5c4)n3)nc2)CC1	Methyltransferases active
CCOc1ccc(N2C(=O)c3cc4occc4n3CC2(C)C(=O)NC2CCCC(C)C2C)cc1 (stereo not drawn)	none
COc1ccc(-c2nnc(-c3ccc(Cl)c(S(=O)(=O)N4CCC(C)CC4)c3)o2)cc1OC	none
Cc1ccccc1NC(=O)N1Cc2c(sc3c2CCCC3)-n2cccc2C1c1ccccc1 (stereo not drawn)	none
Cc1ccc(NC(=O)Cn2nc3n(C(C)C)c(=O)c4ccc(C(=O)NC(C)C)cc4n3c2=O)cc1	none
O=C(NCCCCCCNC(=O)c1cccnc1)c1cccnc1	none
CC1=CC(=O)CC(C)(C)[C@H]1/C=C/C(CO)O[C@@H]1O[C@H](CO)[C@@H](O)[C@H](O)[C@H]1O (stereo partly drawn)	none
Cc1ccc(CN2C(=O)c3ccc(-c4ccccc4)n3CC2(C)C(=O)NC2CCC(C)CC2)cc1 (stereo not drawn)	none
Cc1ccc(S(=O)(=O)c2nnn3c2nc(NCc2ccccc2)c2ccccc23)cc1	none
COCc1c(O)c(C(=O)O)c(C)c2c1OC(=O)c1c(C)cc(O)c(CO)c1O2	Methyltransferases active
C[C@H](/C=C/[C@@]1(O)[C@H](C)CC(=O)CC1(C)C)O[C@@H]1O[C@H](CO[C@@H]2OC[C@@H](O)[C@H](O)[C@H]2O)[C@@H](O)[C@H](O)[C@H]1O	none
CCOc1ccccc1CN1C(=O)c2nc3ccccc3n2CC1(C)C(=O)NC1CCCC1 (stereo not drawn)	none
O=C(NCCc1nc2cccnc2n1-c1ccccc1)c1cccnc1	none
COc1ccc(C2c3cccn3-c3sc4c(c3CN2C(=O)NCc2ccc(F)cc2)CCCC4)cc1 (stereo not drawn)	none
CC1(C(=O)NC2CCCCCCC2)Cn2c(cc3sccc32)C(=O)N1Cc1cccnc1 (stereo not drawn)	none
Cc1cccc(Cn2nc(C3CCCNC3)n(-c3ccccc3)c2=O)c1 (stereo not drawn)	none
Cc1ccc(NC(=O)CSc2nnc3n(CCC(C)C)c(=O)c4ccccc4n23)cc1C	none
CN(C)C/C=C/C(=O)Nc1cccc(C(=O)Nc2ccc(Nc3nccc(-c4cccnc4)n3)cc2)c1	Methyltransferases active
Cc1ccccc1CCNC(=O)Cn1ccc2cc(S(=O)(=O)N3CCCCC3)ccc21	none
C=C[C@H]1[C@H](O[C@@H]2O[C@H](CO)[C@@H](O)[C@H](O)[C@H]2O)OC=C(C(=O)OC)[C@H]1C[C@@H]1N[C@H](C(=O)O)Cc2c1[nH]c1ccccc21	none
COc1ccc(CNC(=O)c2ncn3c2C(=O)N(C2CC2)C(C)(C(=O)NCc2ccc(C)cc2)C3)cc1 (stereo not drawn)	none
CC1CCN(S(=O)(=O)c2ccc3c(c2)oc(=O)n3CC(=O)N2CC(C)CC(C)C2)CC1 (stereo not drawn)	none
COC(=O)c1ncn2c1C(=O)N(c1ccc(C(C)C)cc1)C(C)(C(=O)NC1CCCCCC1)C2 (stereo not drawn)	none
Cc1cccc(C2c3cccn3-c3sc4c(c3CN2C(=O)Nc2ccccc2F)CCCC4)c1 (stereo not drawn)	none
CCN(CC)c1ncccc1CNC(=O)Nc1cccc(OC)c1	none
COC(=O)C1=COC(O[C@@H]2O[C@H](CO)[C@@H](O)[C@H](O)[C@H]2O)C2C(C)C(=O)CC12 (stereo partly drawn)	none
CCOC(=O)CC1(NC(=O)N2Cc3c(sc4c3CCCC4)-n3cccc3C2CC)CCCCC1 (stereo not drawn)	none
Cc1ccc(C)c(N2CCN(C(=O)c3ccc4c(=O)nc5c(-c6ccc(F)cc6)n[nH]n5c4c3)CC2)c1	none
COc1cc(O)cc(/C=C/c2ccc(O[C@@H]3O[C@H](CO)[C@@H](O)[C@H](O)[C@H]3O)cc2)c1	none
CCOCCCN1C(=O)c2cc(-c3ccccc3)nn2CC1(C)C(=O)NCc1ccccc1 (stereo not drawn)	none
COc1cc2nc(N3CCCCC3)nc(NC3CCN(Cc4ccccc4)CC3)c2cc1OC	Methyltransferases active!
Cn1nnnc1SCCNCc1ccc2c(c1)n(C)c(=O)n2C	none
COc1ccc2c(c1)c(NC(C)=O)c1n2CC(C)(C(=O)NC2CCCC2)N(Cc2ccco2)C1=O (stereo not drawn)	none
COc1ccc(CNC(=O)C2(C)Cn3cnc(C(=O)Nc4ccc(C(C)C)cc4)c3C(=O)N2C2CC2)cc1 (stereo not drawn)	none
NCCCNc1ccc(Nc2nccc(Nc3cc(C4CC4)[nH]n3)n2)cc1	Methyltransferases active
COc1ccc(NC(=O)CN(C)S(=O)(=O)c2ccc3[nH]c4c(c3c2)CCCC4)cc1	none
CCN(CCCNC(=O)CCc1nnc2n(Cc3ccccc3)c(=O)c3ccccc3n12)c1ccccc1	none
COCCCNC(=O)CCc1nnc2n(Cc3ccc(Cl)cc3)c(=O)c3ccccc3n12	none
C=CCn1c(=O)c2ccc(C(=O)NC(C)C)cc2n2c(=O)n(CC(=O)NC3CCCCC3)nc12	none
CC1CC(C)CN(S(=O)(=O)c2ccc3c(c2)oc(=O)n3CC(=O)NCCc2ccccc2)C1 (stereo not drawn)	none
CC[C@H]1CN(c2nc(N)c(C(N)=O)nc2Cl)CCN1C1CCN(Cc2ccc(Cl)cc2)CC1	Methyltransferases active
OCC1OC(Oc2cc(O)cc(/C=C/c3ccc(OC4OC(CO)C(O)C(O)C4O)cc3O)c2)C(O)C(O)C1O (stereo not drawn)	none
COc1cc(OC)cc(C(=O)Nc2ccc(Cl)c(-c3nc4ccc(N(C)C)cc4[nH]3)c2)c1	Methyltransferases active
Cc1ccc(NC(=O)CCc2nnc3n(Cc4ccccc4Cl)c(=O)c4ccccc4n23)cc1C	none
CN1C(=O)c2cc(C(=O)NCCc3ccccc3)nn2CC1(C)C(=O)NCc1ccccc1 (stereo not drawn)	none
C=C(C(=O)O)C1CC2=C(C)C(=O)CC2C(C)CC1O (stereo not drawn)	none
Fc1ccccc1Nc1ccnc(N2CC3CCC(C2)N3CC(F)(F)F)n1	none
COc1cc(N2CCC(N3CCN(C)CC3)CC2)ccc1Nc1ncc(Cl)c(-c2c[nH]c3ccccc23)n1	Methyltransferases active
Cc1ccsc1CCNC(=O)Cn1c(=O)oc2cc(S(=O)(=O)N3CCCC3)ccc21	Methyltransferases active
CCOC(=O)c1cc2n(n1)CC(C)(C(=O)NC1CCCCC1)N(c1cccc(OC)c1)C2=O (stereo not drawn)	none
CCCS(=O)(=O)Nc1ccc(F)c(C(=O)c2c[nH]c3ncc(-c4ccc(Cl)cc4)cc23)c1F	Methyltransferases active
C#Cc1cccc(Nc2nc3cc(C(=O)O)ccc3c3cncnc23)c1	none
